# From PubChem BioAssay (Tox21)
# Records with an inconclusive call do not appear. Where a call stands in place of a potency, no number is given. Activity calls are given as the source filed them. Unless noted, calls come from the whole dose curve; as a rule, active = well fitted curve in the direction sought with a large enough effect in the repeat runs; inconclusive = weak or mixed curves; inactive = no such curve, though single readings can be large; an effect the other way counts as inactive or inconclusive.
# Columns and labels:
# [1] = qHTS assay to identify small molecule antagonists of the glucocorticoid receptor (GR) signaling pathway - cell viability counter screen (AID 720693); note: nearly all actives have a fitted effect of over 55% in size; note: potency is the fitted concentration of half-maximal effect
# [2] = qHTS assay for identifying genotoxic compounds that show differential cytotoxicity against isogenic chicken DT40 cell lines with known DNA damage response pathways - Rev3 mutant cell line (AID 743014); note: nearly all actives have a fitted effect of over 55% in size; note: potency is the fitted concentration of half-maximal effect
# [3] = qHTS assay for identifying genotoxic compounds that show differential cytotoxicity against isogenic chicken DT40 cell lines with known DNA damage response pathways - Rad54/Ku70 mutant cell line (AID 743015); note: nearly all actives have a fitted effect of over 60% in size; note: potency is the fitted concentration of half-maximal effect
# [4] = qHTS assay to identify small molecule antagonists of the androgen receptor (AR) signaling pathway - cell viability counter screen (AID 743033; note: nearly all actives have a fitted effect of over 45% in size; note: potency is the fitted concentration of half-maximal effect)
# [5] = target: Androgen receptor (Homo sapiens) (UniProt P10275); experiment: qHTS assay to identify small molecule antagonists of the androgen receptor (AR) signaling pathway (AID 743035; active = well fitted inhibition curve with a large enough effect in the signal ratio in the repeat runs, not every such curve was filed as active; the % refers to the signal ratio)
# Outline: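 In this cell-based reporter screen, compounds were tested in concentration series against R1881-activated HEK293 cells expressing beta-lactamase under UAS control; after 16 h at 37C, FRET substrate was added and fluorescence read 2 h later.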
# [6] = target: Androgen receptor (Homo sapiens) (UniProt P10275); experiment: qHTS assay to identify small molecule agonists of the androgen receptor (AR) signaling pathway (AID 743036; active = well fitted activation curve with a large enough effect in the signal ratio in the repeat runs, with a control signal flat, not every such curve was filed as active; the % refers to the signal ratio)
# Outline: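 AR-UAS-bla HEK293 cells, plated 4 h before dosing, were treated with compound for 16 h at 37C. beta-Lactamase reporter read after 2 h with LiveBLAzer B/G FRET substrate at room temperature.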
# [7] = target: Androgen receptor (Homo sapiens) (UniProt P10275); experiment: qHTS assay to identify small molecule agonists of the androgen receptor (AR) signaling pathway using the MDA cell line (AID 743040; note: nearly all actives have a fitted effect of over 20% in size)
# Outline: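 Agonist activity is measured as luciferase luminescence in human MDA-kb2 cells whose MMTV reporter responds to both AR and GR. Compounds in DMSO incubate 16 h at 37C, 0% CO2, and ONE-Glo is read after 30 min.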
# [8] = qHTS assay to identify small molecule antagonists of the androgen receptor (AR) signaling pathway using the MDA cell line - cell viability counter screen (AID 743041; note: nearly all actives have a fitted effect of over 45% in size)
# Outline: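 qHTS viability read-out; MDA-kb2 AR-luc; R1881-stimulated; 16 h exposure at 37C, 0% CO2; CellTiter-Fluor, 30 min; fluorescence intensity.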
# [9] = target: Androgen receptor (Homo sapiens) (UniProt P10275); experiment: qHTS assay to identify small molecule antagonists of the androgen receptor (AR) signaling pathway using the MDA cell line (AID 743042; note: nearly all actives have a fitted effect of over 55% in size)
# Outline: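 MDA-kb2 cells (human breast carcinoma, stably carrying an MMTV-luciferase reporter responsive to AR and GR) were plated at 3,000 cells/well and preincubated 5 hr at 37C, then given compound plus R1881 agonist for 16 h. ONE-Glo luminescence was read.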
# [10] = qHTS assay for identifying genotoxic compounds that show differential cytotoxicity against isogenic chicken DT40 cell lines with known DNA damage response pathways - wild type cell line (AID 743012); note: nearly all actives have a fitted effect of over 60% in size; note: potency is the fitted concentration of half-maximal effect
# Outline: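 300 wt DT40 cells/well; cpd (DMSO) pintool-transferred after ~0.5 h at 37 C/5% CO2; 40 h incubation; CellTiter-Glo added, 30 min RT; luminescence read.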
# Sequence of Androgen receptor (Homo sapiens) (P10275 whole entry, looked up): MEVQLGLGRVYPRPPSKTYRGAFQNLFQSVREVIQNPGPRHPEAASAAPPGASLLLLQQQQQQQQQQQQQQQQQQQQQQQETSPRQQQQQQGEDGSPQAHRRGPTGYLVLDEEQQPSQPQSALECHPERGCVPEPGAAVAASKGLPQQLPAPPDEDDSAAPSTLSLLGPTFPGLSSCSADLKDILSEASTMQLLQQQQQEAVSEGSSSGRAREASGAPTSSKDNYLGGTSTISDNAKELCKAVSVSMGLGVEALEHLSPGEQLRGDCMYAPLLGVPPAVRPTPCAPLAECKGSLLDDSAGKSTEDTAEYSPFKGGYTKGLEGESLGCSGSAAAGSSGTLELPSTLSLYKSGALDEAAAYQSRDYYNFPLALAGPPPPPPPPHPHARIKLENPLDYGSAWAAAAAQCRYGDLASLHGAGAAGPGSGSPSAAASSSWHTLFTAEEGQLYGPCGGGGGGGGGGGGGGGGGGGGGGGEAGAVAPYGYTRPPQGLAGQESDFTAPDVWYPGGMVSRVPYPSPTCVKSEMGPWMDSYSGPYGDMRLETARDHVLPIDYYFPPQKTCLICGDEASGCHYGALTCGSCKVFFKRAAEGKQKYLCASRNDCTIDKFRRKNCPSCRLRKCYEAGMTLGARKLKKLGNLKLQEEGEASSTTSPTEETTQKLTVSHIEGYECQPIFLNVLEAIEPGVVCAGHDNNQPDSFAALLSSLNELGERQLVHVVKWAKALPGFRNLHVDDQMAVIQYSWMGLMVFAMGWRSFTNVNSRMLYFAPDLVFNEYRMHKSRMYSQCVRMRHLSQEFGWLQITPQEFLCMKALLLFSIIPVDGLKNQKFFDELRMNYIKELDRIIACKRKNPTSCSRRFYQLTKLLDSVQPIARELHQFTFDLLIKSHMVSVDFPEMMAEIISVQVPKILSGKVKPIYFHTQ
smiles,measurement,setting,value
C[C@@H](O)[C@H]1C(=O)N2C(C(=O)O)=C([C@H]3CCCO3)S[C@H]12,Potency,[1],inactive
same,Potency,[2],inactive
same,Potency,[3],inactive
same,Potency,[4],inactive
same,Potency,[5],inactive
same,outcome,[6],inactive
same,outcome,[7],inactive
same,Potency,[8],inactive
same,Potency,[9],inactive
Oc1cccc(Nc2ccccc2)c1,Potency,[1],inactive
same,Potency,[10],inactive
same,Potency,[4],inactive
C(=C\c1ccccc1)/c1ccccc1,Potency,[1],inactive
same,Potency,[2],inactive
same,Potency,[3],inactive
same,Potency,[4],inactive
same,Potency,[8],inactive
Clc1cc(Cl)nc(Cl)n1,Potency,[1],inactive
same,Potency,[2],inactive
same,Potency,[3],inactive
same,Potency,[4],inactive
Nc1nc2ccc([N+](=O)[O-])cc2s1,Potency,[1],inactive
same,Potency,[2],64.8 µM (active)
same,Potency,[4],inactive
same,outcome,[7],inactive
same,Potency,[9],inactive
O=c1cc(-c2ccccc2)oc2ccc3ccccc3c12,Potency,[1],54.9 µM (active)
same,Potency,[2],15.4 µM (active)
same,Potency,[4],21.9 µM (active)
same,Potency,[8],inactive
same,Potency,[9],inactive
N#CCc1ccc(Cl)cc1Cl,Potency,[1],inactive
same,Potency,[2],inactive
same,Potency,[3],inactive
same,Potency,[4],inactive
same,Potency,[8],inactive
O=C(OCC(O)CO)c1ccccc1Nc1ccnc2cc(Cl)ccc12 (configuration not stated),Potency,[1],inactive
same,Potency,[2],inactive
same,Potency,[4],inactive
same,outcome,[6],inactive
same,outcome,[7],inactive
same,Potency,[8],inactive
same,Potency,[9],inactive
O=C=Nc1ccc(Cl)c(Cl)c1,Potency,[1],inactive
same,Potency,[3],inactive
same,Potency,[4],inactive
same,Potency,[8],inactive
CCCCCC#CC(=O)OC,Potency,[1],inactive
same,Potency,[2],inactive
same,Potency,[4],inactive
same,Potency,[8],inactive
CC(C)=CCC/C(C)=C/CC/C(C)=C/CCC(=O)OC/C=C(\C)CCC=C(C)C,Potency,[1],inactive
same,Potency,[2],inactive
same,Potency,[4],inactive
same,Potency,[8],inactive
Oc1c(I)cc(I)c2cccnc12,Potency,[1],inactive
same,Potency,[3],13.3 µM (active)
same,Potency,[4],inactive
same,Potency,[8],inactive
C=C(C)CCCC(C)CCO (configuration not stated),Potency,[1],inactive
same,Potency,[3],54.5 µM (active)
same,Potency,[4],inactive
same,Potency,[8],inactive
O=C1CCCCCCCCCCOCCCCO1,Potency,[1],inactive
same,Potency,[10],inactive
same,Potency,[8],inactive
C=CCc1ccccc1OCC(O)CNC(C)C (configuration not stated),Potency,[1],inactive
same,Potency,[10],inactive
same,Potency,[4],inactive
same,Potency,[5],inactive
same,outcome,[6],inactive
same,outcome,[7],inactive
same,Potency,[8],inactive
same,Potency,[9],inactive
CC(C)C=O,Potency,[1],inactive
same,Potency,[4],inactive
same,Potency,[8],inactive
CC(=O)N/N=C/c1ccc([N+](=O)[O-])o1,Potency,[10],11.9 µM (active)
same,Potency,[2],10.6 µM (active)
same,Potency,[3],18.8 µM (active)
same,Potency,[4],inactive
same,Potency,[8],inactive
CCCCC(CC)CN (configuration not stated),Potency,[10],55.5 µM (active)
same,Potency,[2],62.3 µM (active)
same,Potency,[3],55.5 µM (active)
same,Potency,[4],44.5 µM (active)
same,outcome,[6],inactive
same,outcome,[7],inactive
same,Potency,[8],inactive
same,Potency,[9],inactive
C=CC(=O)OCC1CC2CC1C1CCC(COC(=O)C=C)C21 (configuration not stated),Potency,[2],24.3 µM (active)
same,Potency,[3],19.3 µM (active)
CC(=O)NC1(c2cccc(F)c2)CCN(CC[C@@]2(c3ccc(Cl)c(Cl)c3)CN(c3ccccc3)C(=O)CO2)CC1,Potency,[10],43.4 µM (active)
same,Potency,[2],54.6 µM (active)
same,Potency,[3],48.7 µM (active)
same,Potency,[4],39 µM (active)
C/C=C(/C(=C/C)c1ccc(O)cc1)c1ccc(O)cc1,Potency,[10],inactive
same,Potency,[8],inactive
C[C@]12CC[C@@H]3c4ccc(O)cc4CC[C@H]3[C@@H]1CC[C@@H]2OC(=O)CCC1CCCC1,Potency,[10],11.9 µM (active)
same,Potency,[2],24.3 µM (active)
same,Potency,[3],11.9 µM (active)
same,Potency,[4],inactive
same,Potency,[8],inactive
CN(C(=O)CN(CCO)CC(=O)N(C)C(C)(C)Cc1ccccc1)C(C)(C)Cc1ccccc1,Potency,[1],inactive
same,Potency,[8],inactive
Brc1cc2ccccc2c2ccccc12,Potency,[1],inactive
same,Potency,[4],inactive
same,Potency,[8],inactive
O=C(Cn1ccnc1[N+](=O)[O-])NCCO,Potency,[10],inactive
same,Potency,[2],inactive
same,Potency,[3],inactive
same,Potency,[4],inactive
same,Potency,[5],inactive
same,outcome,[6],inactive
same,outcome,[7],inactive
same,Potency,[8],inactive
same,Potency,[9],inactive
CCOc1cccc(-n2cc(C(=O)N3CCN(c4cc(C(=O)O)c5ccccc5c4)CC3)nc2-c2ccc(C)cc2)c1,Potency,[1],inactive
same,Potency,[4],inactive
same,Potency,[5],inactive
same,outcome,[7],inactive
OC(CCN1CCCC1)(c1ccccc1)C1CCCCC1 (configuration not stated),Potency,[10],11.4 µM (active)
same,Potency,[5],inactive
same,outcome,[6],inactive
same,outcome,[7],inactive
same,Potency,[8],inactive
same,Potency,[9],inactive
